Assay results: the supplement of paper PMC10849652
About 7,900 targets were measured; listed, in parts, are those with a hit and a random draw of the rest. About 0.6% of all pairs of compound and target were hits. Values without a mark were called inactive.

Experiments:
Assay in all cases: log2 fold change, soluble protein after heating vs DMSO (PISA); higher = thermal stabilisation; K562 cells, 10 uM, 30 min; active = over 0.2 and 3.5 SD of the protein, either way, in both replicates (recomputed)
[1] = compound: NC(=O)Nc1cc(-c2cccc(F)c2)sc1C(=O)N[C@H]1CCCNC1
Outline: (§1)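 Thermal stability values are relative to control samples and come from duplicates. They are expressed as log2 fold changes. For measurement, K562 cells (2×10^6 cells/mL) received 10 μM compound for 30 min, and aliquots were heated for 3 min over 48°C-58°C, pooled, and extracted at 4°C in PBS with 0.5% NP-40. Soluble protein, the supernatant after 21,000xg for 90 min, was quantified by TMTpro 16plex LC-MS/MS with equalised channel sums.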

[2] = compound: NC(=O)c1cnc(N[C@@H]2CCCC[C@@H]2N)nc1Nc1cccc(-n2nccn2)c1
Outline: as §1

[3] = compound: NCC(=O)Nc1ccc(-n2nc(C(F)(F)F)cc2-c2ccc3c(ccc4ccccc43)c2)cc1
Outline: as §1

entinostat = compound: Nc1ccccc1NC(=O)c1ccc(CNC(=O)OCc2cccnc2)cc1 [entinostat]
Outline: as §1

vorinostat = compound: O=C(CCCCCCC(=O)Nc1ccccc1)NO [vorinostat]
Outline: as §1

[4] = compound: O=C1NC(=O)C(c2cnc3ccccn23)=C1c1cn2c3c(cc(F)cc13)CN(C(=O)N1CCCCC1)CC2
Outline: as §1

[5] = compound: NC1(c2ccc(-c3nc4ccn5c(=O)[nH]nc5c4cc3-c3ccccc3)cc2)CCC1
Outline: as §1

citarinostat = compound: O=C(CCCCCCNC(=O)c1cnc(N(c2ccccc2)c2ccccc2Cl)nc1)NO [citarinostat]
Outline: as §1

silmitasertib = compound: O=C(O)c1ccc2c(c1)nc(Nc1cccc(Cl)c1)c1ccncc12 [silmitasertib]
Outline: as §1

[6] = compound: c1cc(OCCN2CCCCC2)cc(-c2n[nH]c3ccc(-c4nnc[nH]4)cc23)c1
Outline: as §1

Sequence of UniProt P29966 (P29966 whole entry, looked up): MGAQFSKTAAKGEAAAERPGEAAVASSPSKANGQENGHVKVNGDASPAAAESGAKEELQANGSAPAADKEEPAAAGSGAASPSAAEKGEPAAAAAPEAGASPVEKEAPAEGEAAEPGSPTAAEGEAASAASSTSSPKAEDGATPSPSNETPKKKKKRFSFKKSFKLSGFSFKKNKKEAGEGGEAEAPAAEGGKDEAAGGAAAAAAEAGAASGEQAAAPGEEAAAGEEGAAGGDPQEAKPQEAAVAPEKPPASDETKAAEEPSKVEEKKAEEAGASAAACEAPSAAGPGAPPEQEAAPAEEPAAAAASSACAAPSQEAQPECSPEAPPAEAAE
Sequence of UniProt P08514 (P08514 whole entry, looked up): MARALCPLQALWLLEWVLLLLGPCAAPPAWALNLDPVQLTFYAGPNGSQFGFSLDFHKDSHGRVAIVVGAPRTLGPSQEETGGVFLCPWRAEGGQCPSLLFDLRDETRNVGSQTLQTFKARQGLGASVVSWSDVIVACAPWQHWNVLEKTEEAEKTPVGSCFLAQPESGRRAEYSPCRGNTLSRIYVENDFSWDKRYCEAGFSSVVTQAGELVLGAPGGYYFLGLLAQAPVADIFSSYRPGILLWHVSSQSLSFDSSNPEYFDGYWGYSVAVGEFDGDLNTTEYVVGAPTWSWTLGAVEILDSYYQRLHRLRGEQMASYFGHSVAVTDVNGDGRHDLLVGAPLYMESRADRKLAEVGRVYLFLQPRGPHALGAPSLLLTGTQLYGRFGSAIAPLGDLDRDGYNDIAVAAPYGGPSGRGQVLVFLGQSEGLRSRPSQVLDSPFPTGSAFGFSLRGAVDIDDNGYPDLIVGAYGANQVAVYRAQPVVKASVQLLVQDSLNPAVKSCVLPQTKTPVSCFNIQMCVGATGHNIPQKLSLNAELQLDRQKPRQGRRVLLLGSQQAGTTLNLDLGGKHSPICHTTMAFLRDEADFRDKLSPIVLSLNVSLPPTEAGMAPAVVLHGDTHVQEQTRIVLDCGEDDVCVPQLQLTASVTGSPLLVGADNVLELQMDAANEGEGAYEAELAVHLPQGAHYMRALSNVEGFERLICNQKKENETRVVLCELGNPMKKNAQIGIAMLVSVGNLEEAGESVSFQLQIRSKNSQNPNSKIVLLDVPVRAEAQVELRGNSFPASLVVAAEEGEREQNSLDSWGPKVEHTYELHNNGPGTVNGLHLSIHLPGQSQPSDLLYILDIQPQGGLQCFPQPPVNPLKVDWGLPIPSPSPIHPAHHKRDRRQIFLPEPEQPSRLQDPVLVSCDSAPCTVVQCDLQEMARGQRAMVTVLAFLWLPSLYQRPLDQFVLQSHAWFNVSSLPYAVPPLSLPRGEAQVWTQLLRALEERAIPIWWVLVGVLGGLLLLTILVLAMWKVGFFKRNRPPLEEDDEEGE
Sequence of UniProt Q9H6K1 (Q9H6K1 whole entry, looked up): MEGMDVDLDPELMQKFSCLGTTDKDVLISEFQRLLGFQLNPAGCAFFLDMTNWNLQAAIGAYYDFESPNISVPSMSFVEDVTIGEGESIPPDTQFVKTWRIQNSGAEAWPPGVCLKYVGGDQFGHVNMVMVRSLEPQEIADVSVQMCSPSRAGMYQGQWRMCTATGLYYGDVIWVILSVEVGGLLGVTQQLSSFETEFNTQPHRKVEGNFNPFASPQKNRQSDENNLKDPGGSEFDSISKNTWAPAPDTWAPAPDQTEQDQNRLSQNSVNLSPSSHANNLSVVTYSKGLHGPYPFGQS
Sequence of UniProt Q9Y287 (Q9Y287 whole entry, looked up): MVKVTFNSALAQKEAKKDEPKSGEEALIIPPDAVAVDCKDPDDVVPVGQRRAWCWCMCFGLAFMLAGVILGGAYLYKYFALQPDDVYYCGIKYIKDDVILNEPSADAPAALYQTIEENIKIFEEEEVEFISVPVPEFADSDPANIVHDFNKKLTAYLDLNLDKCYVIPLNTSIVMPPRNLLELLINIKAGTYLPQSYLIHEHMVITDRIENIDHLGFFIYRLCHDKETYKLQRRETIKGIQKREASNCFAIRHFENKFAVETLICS
Sequence of UniProt P07948 (P07948 whole entry, looked up): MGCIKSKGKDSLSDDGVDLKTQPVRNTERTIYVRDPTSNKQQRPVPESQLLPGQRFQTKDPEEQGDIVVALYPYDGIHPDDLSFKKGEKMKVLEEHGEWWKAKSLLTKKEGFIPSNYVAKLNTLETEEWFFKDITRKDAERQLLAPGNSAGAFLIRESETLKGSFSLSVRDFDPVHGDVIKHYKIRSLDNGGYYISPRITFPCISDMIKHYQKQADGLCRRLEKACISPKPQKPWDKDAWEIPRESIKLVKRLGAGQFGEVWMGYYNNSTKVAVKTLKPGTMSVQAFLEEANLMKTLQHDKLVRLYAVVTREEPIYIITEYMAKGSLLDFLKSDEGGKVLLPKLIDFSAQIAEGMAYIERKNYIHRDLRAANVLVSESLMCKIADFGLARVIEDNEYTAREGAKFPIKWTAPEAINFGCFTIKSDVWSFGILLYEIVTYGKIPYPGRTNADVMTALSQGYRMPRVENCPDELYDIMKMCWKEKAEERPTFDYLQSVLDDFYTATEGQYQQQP
Sequence of UniProt Q86V48 (Q86V48 whole entry, looked up): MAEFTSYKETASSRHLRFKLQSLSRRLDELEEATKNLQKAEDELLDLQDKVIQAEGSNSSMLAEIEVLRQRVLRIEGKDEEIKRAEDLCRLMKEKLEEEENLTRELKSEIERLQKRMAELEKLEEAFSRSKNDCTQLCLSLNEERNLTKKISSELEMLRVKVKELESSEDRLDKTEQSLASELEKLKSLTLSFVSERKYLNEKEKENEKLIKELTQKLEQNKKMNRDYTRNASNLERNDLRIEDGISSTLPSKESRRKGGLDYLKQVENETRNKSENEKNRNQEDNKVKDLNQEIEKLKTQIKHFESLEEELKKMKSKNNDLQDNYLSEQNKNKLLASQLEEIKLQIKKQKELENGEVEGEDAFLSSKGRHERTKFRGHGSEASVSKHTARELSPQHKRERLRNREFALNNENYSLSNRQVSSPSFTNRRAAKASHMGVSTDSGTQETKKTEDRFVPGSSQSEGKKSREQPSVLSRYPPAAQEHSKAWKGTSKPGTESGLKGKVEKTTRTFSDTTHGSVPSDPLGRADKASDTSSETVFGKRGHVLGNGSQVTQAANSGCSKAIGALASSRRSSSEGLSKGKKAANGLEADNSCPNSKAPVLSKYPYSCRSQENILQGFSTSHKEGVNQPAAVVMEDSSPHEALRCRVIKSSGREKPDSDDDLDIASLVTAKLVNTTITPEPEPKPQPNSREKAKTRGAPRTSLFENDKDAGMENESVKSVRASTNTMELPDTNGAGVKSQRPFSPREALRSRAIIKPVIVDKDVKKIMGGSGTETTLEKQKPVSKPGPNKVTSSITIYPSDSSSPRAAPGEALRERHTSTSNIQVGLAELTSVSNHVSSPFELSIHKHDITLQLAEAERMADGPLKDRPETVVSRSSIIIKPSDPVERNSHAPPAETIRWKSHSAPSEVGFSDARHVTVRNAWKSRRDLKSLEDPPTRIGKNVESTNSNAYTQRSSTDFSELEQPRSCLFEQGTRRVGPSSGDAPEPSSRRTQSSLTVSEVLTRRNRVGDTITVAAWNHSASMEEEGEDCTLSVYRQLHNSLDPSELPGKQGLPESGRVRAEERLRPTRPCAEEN
Sequence of UniProt Q6UWB1 (Q6UWB1 whole entry, looked up): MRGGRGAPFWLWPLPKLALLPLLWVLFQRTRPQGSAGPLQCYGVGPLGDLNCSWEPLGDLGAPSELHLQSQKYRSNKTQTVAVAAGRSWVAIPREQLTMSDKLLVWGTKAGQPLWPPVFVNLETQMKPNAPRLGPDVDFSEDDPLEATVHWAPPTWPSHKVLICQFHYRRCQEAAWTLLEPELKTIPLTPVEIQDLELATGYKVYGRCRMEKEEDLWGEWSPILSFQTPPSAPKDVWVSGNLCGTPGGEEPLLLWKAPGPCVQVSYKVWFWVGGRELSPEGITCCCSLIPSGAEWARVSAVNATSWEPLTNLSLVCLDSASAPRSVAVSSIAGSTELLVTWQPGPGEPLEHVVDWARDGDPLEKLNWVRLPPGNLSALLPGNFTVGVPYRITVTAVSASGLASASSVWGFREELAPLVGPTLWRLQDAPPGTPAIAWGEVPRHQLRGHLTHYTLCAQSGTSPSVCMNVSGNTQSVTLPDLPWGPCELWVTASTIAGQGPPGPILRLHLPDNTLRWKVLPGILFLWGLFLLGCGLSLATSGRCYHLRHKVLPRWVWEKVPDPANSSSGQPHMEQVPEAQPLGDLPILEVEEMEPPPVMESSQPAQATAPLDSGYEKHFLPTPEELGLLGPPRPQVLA
Sequence of UniProt Q96GA3 (Q96GA3 whole entry, looked up): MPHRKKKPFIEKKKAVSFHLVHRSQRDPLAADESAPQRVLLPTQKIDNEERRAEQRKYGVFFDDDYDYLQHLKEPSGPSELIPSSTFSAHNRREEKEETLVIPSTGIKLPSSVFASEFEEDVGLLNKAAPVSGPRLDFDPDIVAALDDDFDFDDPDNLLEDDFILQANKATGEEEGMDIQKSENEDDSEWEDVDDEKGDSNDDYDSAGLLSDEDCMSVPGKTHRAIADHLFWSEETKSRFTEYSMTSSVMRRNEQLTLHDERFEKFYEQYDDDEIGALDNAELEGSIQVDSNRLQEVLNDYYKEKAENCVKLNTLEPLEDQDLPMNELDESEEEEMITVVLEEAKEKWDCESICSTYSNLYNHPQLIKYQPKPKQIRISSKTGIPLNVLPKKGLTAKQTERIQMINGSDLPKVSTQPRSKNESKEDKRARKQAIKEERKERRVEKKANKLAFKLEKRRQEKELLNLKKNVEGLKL
Sequence of UniProt Q15528 (Q15528 whole entry, looked up): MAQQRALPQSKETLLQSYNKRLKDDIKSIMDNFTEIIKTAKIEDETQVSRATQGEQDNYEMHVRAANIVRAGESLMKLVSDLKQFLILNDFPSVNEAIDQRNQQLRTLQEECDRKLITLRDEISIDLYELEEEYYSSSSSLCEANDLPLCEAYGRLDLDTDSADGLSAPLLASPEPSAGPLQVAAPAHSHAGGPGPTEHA
Sequence of UniProt Q96LU5 (Q96LU5 whole entry, looked up): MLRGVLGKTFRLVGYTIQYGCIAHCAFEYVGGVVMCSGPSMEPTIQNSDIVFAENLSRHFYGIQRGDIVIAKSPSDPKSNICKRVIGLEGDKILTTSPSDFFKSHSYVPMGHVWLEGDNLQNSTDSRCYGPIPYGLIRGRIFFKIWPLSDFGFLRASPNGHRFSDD

Row | Target | log2 fold change [1] | log2 fold change [2] | log2 fold change [3] | log2 fold change (entinostat) | log2 fold change (vorinostat) | log2 fold change [4] | log2 fold change [5] | log2 fold change (citarinostat) | log2 fold change (silmitasertib) | log2 fold change [6]
1 | ITM2C (UniProt Q9NQX7) | -0.309 | -0.009 | -0.133 | 0.164 | -0.032 | 0.029 | – | – | – | –
2 | IP6K1 (UniProt Q92551) | -0.039 | -0.253 | – | 0.089 | 0.138 | -0.048 | -0.457 | -0.02 | -0.059 | 0.858 (active)
3 | MFAP3 (UniProt P55082) | 0.043 | -0.04 | -0.09 | -0.052 | – | -0.243 | – | – | – | –
4 | ITM2B (UniProt Q9Y287) | -0.036 | 0.091 | 0.021 | -0.083 | – | 0.109 | -0.144 | -0.006 | 0.38 (active) | -0.178
5 | IGFBP3 isoform 2 (UniProt P17936) | 0.042 | -0.142 | -0.043 | -0.02 | 0.167 | -0.047 | – | – | – | –
6 | MELK (UniProt Q14680) | -0.384 | -0.128 | – | -0.052 | 0.062 | -0.016 | – | -0.001 | – | -0.366
7 | MAPK14 (UniProt Q16539) | -0.019 | -0.047 | -0.033 | 0.022 | 0.027 | – | -0.136 | 0.051 | 0.37 | 0.058
8 | IK (UniProt Q13123) | -0.016 | 0.119 | -0.08 | 0.008 | 0.026 | 0.017 | 0.06 | -0.235 | 0.132 | -0.078
9 | MED22 (UniProt Q15528) | 0.042 | 0.029 | 0.023 | 0.049 | – | -0.074 | 0.064 | -0.243 | -0.01 | 0.322 (active)
10 | LMBR1 isoform 3 (UniProt Q8WVP7) | 0.047 | -0.11 | -0.048 | 0.071 | -0.016 | -0.141 | -0.104 | – | 0.014 | –
11 | MARCKS (UniProt P29966) | -0.018 | 0.108 | 0.07 | -0.074 | -0.159 | 0.031 | 0.038 | 0.062 | -0.021 | -0.08
12 | MAP4K4 isoform 3 (UniProt O95819) | -0.199 | -0.154 | -0.013 | 0.07 | 0.075 | – | -0.204 | 0.044 | -0.024 | -0.179
13 | LYN isoform 2 (UniProt P07948) | 0.162 | 0.014 | -0.073 | -0.155 | – | 0.082 | – | – | – | –
14 | METAP1D (UniProt Q6UB28) | 0.061 | 0.252 | 0.073 | -0.071 | – | -0.099 | -0.033 | 0.098 | 0.064 | -0.04
15 | MED12 isoform 2 (UniProt Q93074) | 0.022 | -0.455 | – | 0.066 | 0.22 | -0.005 | -0.191 | 0.181 | 0.016 | -0.311
16 | MASTL (UniProt Q96GX5) | 0.123 | -0.018 | -0.004 | 0.053 | – | 0.039 | 0.144 | -0.018 | 0.123 | 0.002
17 | MAP3K20 isoform 2 (UniProt Q9NYL2) | 0.09 | -0.041 | – | 0.056 | – | -0.008 | 0.099 | – | 0.009 | –

Row | Target | log2 fold change [1] | log2 fold change [2] | log2 fold change [3] | log2 fold change (entinostat) | log2 fold change (vorinostat) | log2 fold change [4] | log2 fold change [5] | log2 fold change (citarinostat) | log2 fold change (silmitasertib) | log2 fold change [6]
18 | LPGAT1 (UniProt Q92604) | 0.038 | 0.048 | 0.063 | -0.047 | – | -0.015 | -0.102 | 0.157 | -0.015 | -0.108
19 | IMMP1L (UniProt Q96LU5) | -0.062 | -0.055 | -0.037 | 0.005 | – | -0.088 | -0.103 | 0.044 | -0.132 | 0.017
20 | INTS5 (UniProt Q6P9B9) | 0.015 | -0.116 | -0.175 | 0.014 | – | -0.076 | -0.079 | – | -0.006 | –
21 | LUM (UniProt P51884) | -0.067 | -0.108 | -0.002 | -0.033 | – | 0.185 | – | -0.042 | – | 0.47
22 | LUZP1 (UniProt Q86V48) | 0.055 | 0.089 | 0.058 | -0.081 | -0.119 | 0.084 | 0.087 | – | 0.114 | –
23 | MED8 isoform 2 (UniProt Q96G25) | 0.048 | 0.2 | 0.303 | -0.107 | – | -0.043 | 0.038 | 0.035 | 0.079 | -0.092
24 | MAN2B2 (UniProt Q9Y2E5) | 0.063 | -0.099 | 0.089 | -0.018 | – | -0.058 | -0.262 | 0.089 | -0.029 | -0.005
25 | ILRUN (UniProt Q9H6K1) | -0.213 | -0.09 | -0.025 | 0.024 | – | -0.059 | -0.128 | 0.027 | 0.014 | -0.01
26 | IGFBP4 (UniProt P22692) | -0.019 | 0.032 | -0.02 | 0.022 | -0.017 | 0.044 | -0.011 | -0.124 | 0.119 | 0.15
27 | ITGA2B (UniProt P08514) | 0.085 | -0.222 | -0.009 | -0.009 | -0.495 (active) | 0.02 | – | – | – | –
28 | KIF13A isoform 4 (UniProt Q9H1H9) | -0.034 | -0.165 | – | 0.303 | – | – | – | – | – | –
29 | IL27RA (UniProt Q6UWB1) | -0.077 | -0.091 | -0.123 | 0.016 | – | 0.154 | -0.116 | 0.082 | 0.009 | -0.172
30 | MAP4 isoform 5 (UniProt P27816) | 0.135 | 0.087 | – | 0.075 | – | 0.423 (active) | 0.109 | -0.121 | 0.012 | 0.074
31 | LTV1 (UniProt Q96GA3) | 0.006 | 0.008 | 0.041 | 0.034 | -0.005 | 0.132 | 0.003 | -0.038 | 0.147 | -0.16
32 | IL10RB (UniProt Q08334) | -0.113 | -0.121 | -0.031 | -0.431 (active) | 0.109 | 0.062 | – | 0.055 | – | -0.026
33 | MED25 isoform 3 (UniProt Q71SY5) | -0.016 | -0.021 | 0.064 | 0.065 | -0.349 | – | -0.591 (active) | 0.052 | 0.174 | -0.148
34 | MAGED1 isoform 2 (UniProt Q9Y5V3) | 0.098 | -0.029 | -0.258 | 0 | – | 0.262 | – | – | – | –
